The values below come from PubChem BioAssay (Tox21).

Values without a mark were called inactive. Inconclusive results are not listed. Calls of active or inactive are those of the source. Unless noted, calls come from the whole dose curve; as a rule, active = well fitted curve in the direction sought with a large enough effect in the repeat runs; inconclusive = weak or mixed curves; inactive = no such curve, though single readings can be large; an effect the other way counts as inactive or inconclusive.

Assay [1] has as its target Thyrotropin receptor (Homo sapiens) (UniProt P16473). Kind of assay: qHTS assay to identify small molecule antagonists of the thyroid stimulating hormone receptor (TSHR) signaling pathway (AID 1259385; calls by dose curve; note: nearly all actives have a fitted effect of over 20% in size). In short, it runs like this:
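TSHR-HEK293 cells (800/well) plated 18 h, then compounds with Ro20-1724 and TSH at 1.5 ng/mL final, 30 min at room temperature. cAMP quantified by HTRF (cAMP-d2/anti-cAMP-cryptate, 1 h); 15 concentrations in triplicate.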

Assay [2] is described as follows: qHTS assay to identify small molecule agonists of the estrogen receptor alpha (ER-alpha) signaling pathway in the presence of an antagonist - cell viability counter screen (AID 1259386). For activity change, negative = cytotoxicity: series mostly up to about 92 µM.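 Note: cells exposed to compounds for 22 h at 37 °C before the viability read; nearly all actives have a fitted effect of over 30% in size.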 Note: potency is the fitted concentration of half-maximal effect. In short, it runs like this:
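VM7Luc4E2, stripped-serum pre-culture 5 d; 24hr plating; +ICI-182,780 10.0nM final; cpds 15 conc, 22hr, 37C/5% CO2; CellTiter-Fluor added at 21hr, fluorescence 1hr later.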

For assay [3], the target named is Progesterone receptor (Homo sapiens) (UniProt P06401). Nature of the assay: qHTS assay to identify small molecule antagonists of the progesterone receptor (PR) signaling pathway (AID 1346795; active = well fitted inhibition curve with a large enough effect in the signal ratio in the repeat runs, not every such curve was filed as active; the % refers to the signal ratio; note: potency is the fitted concentration of half-maximal effect). In a few lines: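 Beta-lactamase reporter, HEK293T PR-UAS-bla line; 2% charcoal-stripped FBS; 6 hr pre-incubation, 37C/5% CO2. Compound + R5020 1 nM final, 16 hr. LiveBLAzer B/G FRET substrate, 2 hr RT; fluorescence intensity read.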
A general note: In qHTS, concentration-response curves come from the screen itself.

Assay [4] in a line: qHTS assay to identify small molecule antagonists of the TGF-beta/Smad signaling pathway - cell viability counter screen (AID 1346824). Note: nearly all actives have a fitted effect of over 50% in size. In short, it runs like this:
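SBE-bla HEK 293T cells, incubated overnight, then compound plus 0.25 ng/mL TGF-beta1 (stock added) for 5 hr at 37 C. Viability was read in the same wells by CellTiter-Glo luminescence after 30 min at room temperature.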

Assay [5] can be described thus: qHTS assay to identify small molecule agonists of the TGF-beta/Smad signaling pathway - cell viability counter screen (AID 1346829). Note: top concentration of the series differs between compounds; nearly all actives have a fitted effect of over 45% in size. In short, it runs like this:
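HEK 293T SBE-bla line, 5 hr compound exposure at 37 C, multiplexed CellTiter-Glo viability read by luminescence.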

Assay [6] is described as follows: qHTS assay to identify small molecule agonists of the TGF-beta/Smad signaling pathway (AID 1346859; active = well fitted activation curve with a large enough effect in the signal ratio in the repeat runs, not every such curve was filed as active; the % refers to the signal ratio; note: series mostly up to about 77 µM). In a few lines: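 Read-out: fluorescence at 460 and 530 nm (405 nm excitation) after a 2 hr room-temperature incubation with beta-lactamase FRET substrate. SBE-bla HEK 293T cells had been treated with test compounds for 5 hr at 37 C.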
Assay [7] deals with Thyrotropin-releasing hormone receptor (Homo sapiens) (UniProt P34981). Kind of assay: qHTS assay to identify small molecule antagonists of the thyrotropin-releasing hormone receptor (TRHR) signaling pathway (AID 1346877; active = well fitted inhibition curve with a large enough effect in the repeat runs, not every such curve was filed as active; note: series mostly up to about 51 µM). In short, it runs like this:
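Intracellular calcium fluorescence, read kinetically every second over 3 min, reports TRH-evoked signalling in HEK293 cells carrying TRHR. Test compounds were added 5 min ahead of a 1 nM TRH challenge.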

The target in assay [8] is Progesterone receptor (Homo sapiens) (UniProt P06401). Nature of the assay: qHTS assay to identify small molecule agonists of the progesterone receptor (PR) signaling pathway (AID 1346784; calls by dose curve; note: nearly all actives have a fitted effect of over 30% in size; note: potency is the fitted concentration of half-maximal effect). In a few lines:
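HEK 293T PR-UAS-bla reporter cells, 2% charcoal-stripped FBS; 6 hr settle at 37C/5% CO2, compound (DMSO) 16 hr, LiveBLAzer B/G FRET substrate 2 hr RT, fluorescence intensity read.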

Assay [9] can be described thus: qHTS assay to identify small molecule antagonists of the progesterone receptor (PR) signaling pathway - cell viability counter screen (AID 1346798). For activity change, negative = cytotoxicity: series mostly up to about 92 µM. Note: nearly all actives have a fitted effect of over 50% in size. Note: potency is the fitted concentration of half-maximal effect. In short, it runs like this:
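Luminescence readout (CellTiter-Glo, 30 min, RT) of viability in PR-UAS-bla HEK293T cells exposed to compound and R5020 agonist for 16 hr at 37C, 5% CO2; run in the same wells as the beta-lactamase reporter read.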

A short description of assay [10]: qHTS assay to identify small molecule agonists of the progesterone receptor (PR) signaling pathway - cell viability counter screen (AID 1346799; calls by dose curve; note: nearly all actives have a fitted effect of over 45% in size; note: potency is the fitted concentration of half-maximal effect). In a few lines: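 HEK293T PR-UAS-bla, 3,000 cells/well, 2% charcoal-stripped FBS; 6 h settle, compound 16 h at 37C/5% CO2; LiveBLAzer 2 h RT, then CellTiter-Glo 30 min RT, luminescence read.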
% is set by controls: 0 for no effect and ±100 for the full control effect.

Sequence of Progesterone receptor (Homo sapiens) (P06401 whole entry, looked up): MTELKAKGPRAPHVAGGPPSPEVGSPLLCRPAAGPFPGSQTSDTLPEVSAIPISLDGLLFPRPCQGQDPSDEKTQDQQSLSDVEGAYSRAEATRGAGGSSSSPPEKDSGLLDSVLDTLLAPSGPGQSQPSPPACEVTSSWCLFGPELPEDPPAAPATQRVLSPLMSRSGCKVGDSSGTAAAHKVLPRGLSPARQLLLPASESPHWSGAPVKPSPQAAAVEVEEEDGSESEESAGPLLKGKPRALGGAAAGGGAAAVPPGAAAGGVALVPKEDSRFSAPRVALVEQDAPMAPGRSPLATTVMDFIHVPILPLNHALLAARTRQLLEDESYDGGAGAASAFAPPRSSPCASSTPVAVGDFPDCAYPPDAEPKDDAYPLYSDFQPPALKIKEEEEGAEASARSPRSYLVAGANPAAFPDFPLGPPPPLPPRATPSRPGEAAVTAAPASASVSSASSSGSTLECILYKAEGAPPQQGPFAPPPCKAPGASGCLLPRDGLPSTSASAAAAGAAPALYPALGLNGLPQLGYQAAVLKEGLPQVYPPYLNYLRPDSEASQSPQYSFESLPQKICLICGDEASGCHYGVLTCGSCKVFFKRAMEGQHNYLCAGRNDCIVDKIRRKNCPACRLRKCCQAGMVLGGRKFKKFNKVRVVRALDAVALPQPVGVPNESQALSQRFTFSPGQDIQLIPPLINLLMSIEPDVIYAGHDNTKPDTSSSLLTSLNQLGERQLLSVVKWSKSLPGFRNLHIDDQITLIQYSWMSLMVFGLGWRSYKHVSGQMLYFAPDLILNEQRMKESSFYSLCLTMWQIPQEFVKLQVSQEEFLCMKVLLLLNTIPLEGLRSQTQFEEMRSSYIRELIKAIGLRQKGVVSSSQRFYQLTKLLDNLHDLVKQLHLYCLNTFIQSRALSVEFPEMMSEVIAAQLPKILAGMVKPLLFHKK
Sequence of Thyrotropin-releasing hormone receptor (Homo sapiens) (P34981 whole entry, looked up): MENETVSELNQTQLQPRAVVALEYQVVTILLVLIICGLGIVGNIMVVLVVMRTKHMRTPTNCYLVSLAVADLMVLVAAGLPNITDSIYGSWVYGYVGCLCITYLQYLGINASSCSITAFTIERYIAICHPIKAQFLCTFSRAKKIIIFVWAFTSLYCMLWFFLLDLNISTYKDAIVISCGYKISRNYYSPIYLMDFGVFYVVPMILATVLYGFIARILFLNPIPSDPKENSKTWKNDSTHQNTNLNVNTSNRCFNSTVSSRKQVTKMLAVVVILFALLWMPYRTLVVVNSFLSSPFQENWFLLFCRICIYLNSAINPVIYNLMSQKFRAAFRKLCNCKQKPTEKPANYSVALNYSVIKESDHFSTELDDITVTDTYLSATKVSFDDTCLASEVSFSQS
Sequence of Thyrotropin receptor (Homo sapiens) (P16473 whole entry, looked up): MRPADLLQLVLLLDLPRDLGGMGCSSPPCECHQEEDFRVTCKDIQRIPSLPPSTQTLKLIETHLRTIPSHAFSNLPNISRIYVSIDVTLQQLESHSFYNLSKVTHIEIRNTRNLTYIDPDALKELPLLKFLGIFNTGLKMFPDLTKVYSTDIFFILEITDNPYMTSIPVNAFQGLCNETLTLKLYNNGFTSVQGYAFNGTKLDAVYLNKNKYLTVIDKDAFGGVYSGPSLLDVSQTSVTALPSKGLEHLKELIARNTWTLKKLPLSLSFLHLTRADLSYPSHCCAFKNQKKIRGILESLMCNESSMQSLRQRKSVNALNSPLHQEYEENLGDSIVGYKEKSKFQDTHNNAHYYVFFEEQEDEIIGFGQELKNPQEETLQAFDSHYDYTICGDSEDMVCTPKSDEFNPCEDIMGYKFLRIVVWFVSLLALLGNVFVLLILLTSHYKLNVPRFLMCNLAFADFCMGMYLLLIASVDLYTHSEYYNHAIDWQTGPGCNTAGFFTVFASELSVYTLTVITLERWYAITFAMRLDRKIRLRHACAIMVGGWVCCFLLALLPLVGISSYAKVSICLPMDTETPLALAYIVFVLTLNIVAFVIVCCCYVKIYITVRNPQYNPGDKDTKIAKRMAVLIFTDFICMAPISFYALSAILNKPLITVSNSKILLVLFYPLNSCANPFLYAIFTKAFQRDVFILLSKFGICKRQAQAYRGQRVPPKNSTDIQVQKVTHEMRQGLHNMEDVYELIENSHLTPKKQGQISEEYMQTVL

`Cc1c(Nc2ncccc2C(=O)O)cccc1C(F)(F)F`: the Potency entry in assay [1], in assay [2] and in assay [3] was “inactive” throughout. Moreover, the compound was called inactive in assay [4], in assay [5], in assay [6] and in [7].

Consider `N#Cc1ccc(CC(=O)c2cccc(C(F)(F)F)c2)cc1`, for which the Potency entry in assay [1], in assay [2], in assay [8] and in [9] was “inactive” throughout. Moreover, the call in [5], in assay [6] and in assay [7] was inactive.

Take `CC1=CC(=C(c2ccc(N)cc2)c2ccc(N)cc2)C=CC1=N`: the figures for the activity change, negative = inhibition in [1] and in [3] were 0.722% [at 8.39 µM] and 5.6% [at 8.39 µM], respectively. Also, the Potency in assay [8] is 0.39 µM (active). Moreover, the activity change, negative = cytotoxicity in assay [9] was 5.81% [at 8.39 µM]; in assay [10], 0% [at 8.39 µM]; in [5], 4.82% [at 6.97 µM]. The viability change, negative = cytotoxic in [4] is 12% [at 6.97 µM]. Further, in assay [6], the activation is 8.28% [at 6.97 µM].

`NC(=O)c1ccccc1C(N)=O`: the Potency entry in assay [1], in assay [2], in assay [3] and in assay [9] was “inactive” in each case. For the same compound, the compound was classed as inactive in [4], in assay [5], in assay [6] and in assay [7].

In the case of `Nc1ccc(-c2ccc(F)cc2)cc1`, the Potency entry in assay [1], in assay [8], in assay [9] and in [10] was “inactive” each time. Besides, in assay [3], the Potency was 6.11 µM (active). In addition, the outcome in assay [4], in assay [5] and in [6] was inactive.

Take `CC(C)=CCC/C(C)=C/C=N/O`: the Potency result in assay [1], in assay [2] and in assay [8] was “inactive” throughout. Further, the compound was called inactive in assay [4], in [5], in assay [6] and in assay [7].

Turning to `Cc1cccc(C)c1NC(=O)CN1CCCC1`, the Potency result in assay [1], in assay [2], in assay [9] and in [10] was “inactive” each time. The result in assay [4], in assay [5] and in assay [6] was inactive.

On to `C/C(=C\C(C)CC(C)CC(C)C)C1CC(=O)OC1=O` (configuration not stated), for which the Potency entry in [1], in assay [2] and in assay [8] was “inactive” throughout. Further, the call in [4], in assay [5], in [6] and in assay [7] was inactive.

For the compound `CC(=O)OCC(=O)[C@@]1(O)CC[C@H]2[C@@H]3CCC4=CC(=O)C=C[C@]4(C)[C@@]3(F)[C@@H](O)C[C@@]21C`, the Potency entry in assay [1], in assay [2] and in [10] was “inactive” in each case. The call in assay [5] and in assay [6] was inactive.

With `CC(C)C[C@H](NC(=O)[C@H](Cc1ccccc1)NC(=O)c1cnccn1)B(O)O`, the Potency result in [1], in assay [8] and in [10] was “inactive” throughout. In addition, the Potency in assay [2] is 0.841 µM (active). Moreover, the outcome in [4], in assay [5], in assay [6] and in assay [7] was inactive.

`COc1ccc(/C(C)=C/C(=O)O)c(OC)c1`: the Potency entry in [1], in assay [8], in assay [3], in [9] and in assay [10] was “inactive” throughout. In addition, the call in assay [4], in [5] and in assay [6] was inactive.

For `CC(C)(C)NCC(O)COc1ccc(NC(=O)NC2CCCCC2)cc1` (configuration not stated), the Potency entry in [1], in assay [8], in assay [3], in assay [9] and in [10] was “inactive” in each case. Further, the result in [4], in assay [5], in assay [6] and in assay [7] was inactive.

With `CC(C)CCCCCCCOC(=O)c1ccc(C(=O)OCCCCCCCC(C)C)c(C(=O)OCCCCCCCC(C)C)c1`, the Potency entry in [1], in assay [2] and in [8] was “inactive” throughout. In addition, the Potency in assay [10] is 42.6 µM (active). Also, the call in assay [4], in [5] and in [6] was inactive.

For `Cc1nc(C)c(C)nc1C`, the Potency entry in [1], in assay [2] and in assay [8] was “inactive” in each case. The Potency in [10] is 30.6 µM (active). The compound was classed as inactive in assay [4], in assay [5], in [6] and in assay [7].

For `O=S(=O)(O)c1cc(Cl)c(Cl)cc1Cl`, the Potency entry in assay [1], in [2] and in assay [8] was “inactive” each time. The Potency in assay [10] is 30.6 µM (active). Also, the call in assay [4], in assay [5] and in assay [7] was inactive.

As to `O=C(OCCCCCOC(=O)c1ccccc1)c1ccccc1`, the Potency result in [1], in assay [8], in assay [3], in assay [9] and in assay [10] was “inactive” each time. For the same compound, the call in [4], in [5], in [6] and in assay [7] was inactive.

In the case of `Cc1c(-c2cccnc2)c2ccccc2n1CCCCC(=O)O`, the Potency entry in [1], in assay [2], in [8] and in assay [10] was “inactive” in each case. Also, the call in [4] and in assay [5] was inactive.

For the compound `CCOc1ccc2c(c1)C(C)CC(C)(C)N2` (configuration not stated), the Potency entry in assay [1], in assay [2] and in [8] was “inactive” each time. Also, the outcome in assay [4], in assay [5], in assay [6] and in assay [7] was inactive.

`CCCCCCCCNC`: the Potency result in [1], in assay [8], in assay [3], in [9] and in assay [10] was “inactive” in each case. Further, the outcome in [4], in assay [5], in assay [6] and in assay [7] was inactive.

Regarding `Cc1cc(C)n(CO)n1`, the Potency entry in assay [1], in [2] and in [8] was “inactive” throughout. In addition, the outcome in assay [4], in [6] and in assay [7] was inactive.

Consider `COC(=O)C(C)(C)C`, for which the Potency entry in assay [1], in assay [2] and in assay [3] was “inactive” throughout. The compound was called inactive in assay [4], in [5], in [6] and in [7].

As for `Oc1ccc(CCNCCCCCCNCCc2ccccc2)cc1O`, the Potency entry in assay [1], in assay [8], in assay [3], in assay [9] and in [10] was “inactive” in each case. The outcome in assay [4], in assay [5], in assay [6] and in assay [7] was inactive.

As to `CO[C@@H]1COCC[C@@H]1N[C@@H]1CC[C@@](C(=O)N2CCc3ncc(C(F)(F)F)cc3C2)(C(C)C)C1`, the Potency result in assay [1], in assay [2] and in assay [9] was “inactive” throughout. In addition, the compound was classed as inactive in assay [5], in assay [6] and in [7].

Consider `O=C(O)c1c2ccccc2cc2ccccc12`, for which the Potency entry in [1], in assay [2], in assay [8] and in [10] was “inactive” each time. Further, the compound was called inactive in assay [4], in [5], in assay [6] and in assay [7].

With `O=C1c2ccccc2C(=O)C1c1ccc2cc(S(=O)(=O)O)cc(S(=O)(=O)O)c2n1`, the Potency entry in [1] was “inactive”. Further, the values for the Potency in assay [2], in assay [9] and in assay [10] were 26.3 µM (active), 20.9 µM (active) and 18.6 µM (active), respectively. The result in assay [4], in assay [5] and in assay [6] was inactive.

For `Nc1cccc2c(=O)[nH][nH]c(=O)c12`, the Potency entry in assay [1], in [2] and in assay [3] was “inactive” in each case. Besides, the compound was classed as inactive in [4], in assay [5] and in assay [6].

Take `O=c1[nH][nH]c2ccccc12`: the Potency result in [1], in assay [2], in assay [8] and in assay [10] was “inactive” throughout. The result in [5] and in [6] was inactive.
